This is a sample that favours compounds with a hit; in the whole collection about 8% have one here.
LASV entry inh – blocks Lassa virus binding or cell entry; Lassa virus pseudotyped entry inhibition, cell-based qHTS; Potency, µM (top dose mostly 49.2 µM), without a hit: at the highest dose activity change, negative = inhibition, usual class: inhibitors; hit rate 4.1% among 18,000; AID 720533
MARV entry inh – inhibitors of Marburg virus binding or entry into cells; Marburg virus pseudotype entry/binding inhibition, cell-based; Potency, µM (highest dose often 49.2 µM), for the others: top-dose activity change, negative = inhibition, actives largely listed as inhibitors; hit rate 6.5% among 18,000; AID 720532
Starred values were filed as active, the others as inactive; ? = inconclusive; / = not tested or not shown; ! = not active in a repeat; [ ] = remark or other dose. Calls follow the shape of the full dose curve; tested in HEK293 cells. % is scaled to controls: 0 for no effect and ±100 for the full control effect; potency is read from the fitted curve at half-maximal effect.

SMILES	LASV entry inh	MARV entry inh
C=C[C@@]1(C)CC[C@H](O)[C@H]2C(=O)CCC[C@H]21	10.9%[8.59 µM]	-27.8%[8.59 µM]
CC(=O)OC[C@H]1O[C@H](c2cc(C)cc(C)c2)C=C[C@H]1OC(C)=O	-27.1%[8.59 µM]	26.0%[8.59 µM]
CCCN(C/C=C/I)C1CCc2cccc(O)c2C1 (configuration not stated)	7.8%	?
Cc1c(C)n(CCN(C)C)c2ccc(C(=O)OCCN(C)C)cc12	31.6µM*	3.98µM*
COc1ccc2c(c1)CO[C@H]([C@H](O)COC(C)=O)[C@H]2C=Cc1ccccc1	0.0%[8.59 µM]	-2.1%[8.59 µM]
Nc1nccc(-c2c(-c3ccc(F)cc3)nn3cc(C(F)(F)F)ccc23)n1	28.4%	30.0%
OCc1ccc(Cl)cc1Cl	-19.2%	18.0%
OC1C=C2CCN3Cc4cc5c(cc4C(C1O)C23)OCO5 (configuration not stated)	-28.0%	12.6µM*
C=CCc1ccc(O)c(-c2cc(CC=C)ccc2O)c1	-14.4%	8.9%
COC(=O)C12CC3=CCC4C(=O)N(c5ccccc5)C(=O)C4C3Cc3ccccc3[C@H]1CNC2=O (some centres not stated)	20.8%[8.59 µM]	5.1%[8.59 µM]
COc1cc2c3cc1Oc1c(OC)c(OC)cc4c1C(Cc1cccc(c1)Oc1ccc(c(O)c1)CC3N(C)CC2)N(C)CC4 (configuration not stated)	-4.3%	-5.2%
Cc1cccc(CNc2cc(-c3ccccc3CN(C)C)ncn2)c1	-4.4%	6.31µM*
COC(=O)[C@@H]1C2CC3c4[nH]c5cc(OC)ccc5c4CCN3CC2C[C@H](OC(=O)c2cc(OC)c(OC)c(OC)c2)C1OC (some centres not stated)	?	12.6µM*
CCN(CC)C(=S)SSC(=S)N(CC)CC	39.8µM*!	20µM*
CC[C@@H](C)[C@@H](CO[C@@H](Cc1ccccc1)C(=O)N[C@@H](CCS(C)(=O)=O)C(=O)OC(C)C)NC[C@@H](N)CS	-18.5%	10µM*
CNCCC(Oc1ccc(C(F)(F)F)cc1)c1ccccc1 (configuration not stated)	17.8µM*!	7.08µM*
C[N+](C)(CCCCCC[N+](C)(C)CCCN1C(=O)c2ccccc2C1=O)CCCN1C(=O)c2ccccc2C1=O	-6.1%	5.3%
COc1ccc2c(c1)[C@@H](NC(=O)C(F)(F)F)C1CCCCC21c1ccccc1 (some centres not stated)	4.6%[8.59 µM]	-4.1%[8.59 µM]
CCCCCCCCOC(=O)c1ccccc1C(=O)OCCCCCCCC	-15.3%	-7.7%
CCN(CCO)CCCC(C)Nc1ccnc2cc(Cl)ccc12 (configuration not stated)	-17.1%	1.26µM*
C[C@]12CC[C@H]3[C@@H](CCC4=CC(=O)CC[C@@]43C)[C@@H]1CC[C@H]2O	-4.2%	5.2%
O=C(Cn1cc(COc2ccc([N+](=O)[O-])cc2)nn1)c1ccc(O)cc1	6.0%	14.6%
O[C@H]1CN(CC2CCCCC2)[C@@H](c2ccccc2)C[C@H]1n1cc(C2CC2)nn1	-6.9%	?
Cc1ccc(CN2CC(N3CCN(Cc4cccc(C)c4)CC3)CS2(=O)=O)cc1 (configuration not stated)	9.8%	19.8%
O=C(c1ccc(Cn2cnnn2)cc1)N1CCOc2ccc(C(O)C3CCCCC3)cc2C1 (configuration not stated)	?	-25.4%
SMILES	LASV entry inh	MARV entry inh
O=S1(=O)[C@H]2C[C@H]3O[C@]2(CN1Cc1ccc(C(F)(F)F)cc1)[C@@H]1O[C@@H]13	51.6%	3.6%
Clc1ccccc1-c1nccc(-n2ccnc2)n1	0.2%	-6.8%
COc1cc(OC)c2c(-c3cccc(-c4ccc(OC(F)(F)F)cc4)c3)cc(=O)oc2c1	-14.7%	-10.3%
Cc1nc(-c2ccc(OCC(C)C)c(C#N)c2)sc1C(=O)O	7.94µM*	?
CCCCCC(=O)N1C[C@H](O)[C@@H](n2cc(COC(=O)c3ccccc3)nn2)C[C@H]1c1ccc(OC)cc1	-29.4%	?
C(#CCN1CCCC1)CN1CCCC1	?	8.91µM*
CN1C2CC(OC(=O)C(CO)c3ccccc3)CC1C(O)C2 (configuration not stated)	9.0%	8.4%
CCCCCCN1C[C@H](O)[C@@H](n2cc(C3CC3)nn2)C[C@H]1c1ccc(C)cc1	-5.6%	?
Nc1nc(F)nc2c1ncn2[C@@H]1O[C@H](CO)[C@@H](O)[C@@H]1O	-7.0%	8.6%
Cc1cccc2c(N3CCCC3)nc(CNS(=O)(=O)c3ccccc3F)nc12	4.6%	?
CNCC(=O)c1ccc(O)c(O)c1	-14.6%	15.8µM*
CN1CCN(CCCN2c3ccccc3Sc3ccc(S(=O)(=O)N(C)C)cc32)CC1	-12.9%[17.8 µM]	?
CC(C)C[C@H](NC(=O)CNC(=O)[C@H](Cc1ccc(O)cc1)NC(=O)[C@H](CO)NC(=O)[C@H](Cc1c[nH]c2ccccc12)NC(=O)[C@H](Cc1cnc[nH]1)NC(=O)[C@@H]1CCC(=O)N1)C(=O)N[C@@H](CCCN=C(N)N)C(=O)N1CCC[C@H]1C(=O)NCC(N)=O (stereo in doubt)	-13.2%	-1.9%
CCOC(=O)c1c(C(=O)OCC)c2c3ccccc3cc(C)n2c1C(=O)OC	3.9%[8.59 µM]	1.5%[8.59 µM]
